Measured values: the supplement of paper PMC3545927
This is one part of the list. The true hit rate is not given.

Biological target: furin, P09958
Assay: furin cleavage Z-score vs untreated control; higher = more cleavage, active = 3.5 or more, inactive = 1 or less, 8 variable residues between constant flanks
Summary of the method: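 To give the cleavage Z-score, log read counts were set against furin-free reactions, lowess-adjusted and scaled by median absolute deviation. These counts came from PCR adapter-tagged, sequenced DNA released when purified furin cut 8-mer peptides fused to a cDNA oligonucleotide and held on magnetic beads by their N-terminus. Digests were 0.01 ml, 1:10 enzyme:substrate, in 50 mM HEPES pH 7.5 with CaCl2 and NaCl, for 7.5, 15 or 30 min.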

Chain of furin, P09958 (P09958 whole entry): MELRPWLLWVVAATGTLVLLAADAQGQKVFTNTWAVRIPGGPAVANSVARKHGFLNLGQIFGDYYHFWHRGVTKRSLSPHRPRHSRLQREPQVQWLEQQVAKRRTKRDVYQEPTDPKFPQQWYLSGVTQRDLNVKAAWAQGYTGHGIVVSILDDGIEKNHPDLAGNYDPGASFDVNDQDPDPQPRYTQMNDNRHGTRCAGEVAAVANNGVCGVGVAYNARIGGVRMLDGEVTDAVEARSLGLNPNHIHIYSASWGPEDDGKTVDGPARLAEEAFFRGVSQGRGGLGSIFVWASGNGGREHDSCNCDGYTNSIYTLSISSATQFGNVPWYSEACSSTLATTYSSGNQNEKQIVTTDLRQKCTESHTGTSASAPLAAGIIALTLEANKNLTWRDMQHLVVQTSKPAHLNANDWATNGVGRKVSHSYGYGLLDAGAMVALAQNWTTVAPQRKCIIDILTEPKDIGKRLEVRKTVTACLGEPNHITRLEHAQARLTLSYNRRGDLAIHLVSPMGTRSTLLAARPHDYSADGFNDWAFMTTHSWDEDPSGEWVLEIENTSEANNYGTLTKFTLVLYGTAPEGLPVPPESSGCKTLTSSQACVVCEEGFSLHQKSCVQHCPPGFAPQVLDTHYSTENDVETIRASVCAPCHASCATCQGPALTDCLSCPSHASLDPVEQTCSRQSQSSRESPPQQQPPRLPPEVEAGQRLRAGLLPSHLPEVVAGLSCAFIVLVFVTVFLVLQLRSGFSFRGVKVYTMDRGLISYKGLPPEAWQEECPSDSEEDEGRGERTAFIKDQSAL

CAEWEVPCHRAGNASASA [HC2448]
furin cleavage Z-score (7.5 min): 1.07
furin cleavage Z-score (15 min): 2.14
furin cleavage Z-score (30 min): 0.904 (inactive)

CAIGSVGLGKAGNASASA [HC1080]
furin cleavage Z-score (7.5 min): 1.13
furin cleavage Z-score (15 min): 0.942 (inactive)
furin cleavage Z-score (30 min): -0.856 (inactive)

CAETPCSGSWAGNASASA [HC1832]
furin cleavage Z-score (7.5 min): -0.56 (inactive)
furin cleavage Z-score (15 min): -0.454 (inactive)
furin cleavage Z-score (30 min): -0.69 (inactive)

CAGINAVAYYAGNASASA [HC866]
furin cleavage Z-score (7.5 min): -0.468 (inactive)
furin cleavage Z-score (15 min): -1.09 (inactive)
furin cleavage Z-score (30 min): -1.09 (inactive)

CARSRKEVELAGNASASA [FS-2089]
furin cleavage Z-score (7.5 min): 0.0687 (inactive)
furin cleavage Z-score (15 min): 0.38 (inactive)
furin cleavage Z-score (30 min): -1.75 (inactive)

CALKRRGKRSAGNASASA [FS-350]
furin cleavage Z-score (7.5 min): 12.2 (active)
furin cleavage Z-score (15 min): 12.5 (active)
furin cleavage Z-score (30 min): 8.44 (active)

CACGGRGKRSAGNASASA [FS-14]
furin cleavage Z-score (7.5 min): 8.41 (active)
furin cleavage Z-score (15 min): 9.33 (active)
furin cleavage Z-score (30 min): 7.54 (active)

CADELRGKRSAGNASASA [FS-754]
furin cleavage Z-score (7.5 min): -0.105 (inactive)
furin cleavage Z-score (15 min): 0.269 (inactive)
furin cleavage Z-score (30 min): -1.01 (inactive)

CALRKYPKRSAGNASASA [FS-358]
furin cleavage Z-score (7.5 min): 0.0194 (inactive)
furin cleavage Z-score (15 min): 0.839 (inactive)
furin cleavage Z-score (30 min): 1.49

CALKPRPKRSAGNASASA [FS-609]
furin cleavage Z-score (7.5 min): 10.8 (active)
furin cleavage Z-score (15 min): 12.3 (active)
furin cleavage Z-score (30 min): 9.88 (active)

CARKRAQKRSAGNASASA [FS-1064]
furin cleavage Z-score (7.5 min): 8.12 (active)
furin cleavage Z-score (15 min): 9.12 (active)
furin cleavage Z-score (30 min): 7.74 (active)

CAEVPCHRDSAGNASASA [HC2391]
furin cleavage Z-score (7.5 min): 0.533 (inactive)
furin cleavage Z-score (15 min): 1.52
furin cleavage Z-score (30 min): 1.63

CAFVSLLAPGAGNASASA [HC360]
furin cleavage Z-score (7.5 min): -0.325 (inactive)
furin cleavage Z-score (15 min): -1.4 (inactive)
furin cleavage Z-score (30 min): -1.08 (inactive)

CAEVPCHDPSAGNASASA [HC2371]
furin cleavage Z-score (7.5 min): 0.427 (inactive)
furin cleavage Z-score (15 min): 1.64
furin cleavage Z-score (30 min): 0.537 (inactive)

CAEVPCHRYSAGNASASA [HC2389]
furin cleavage Z-score (7.5 min): 0.533 (inactive)
furin cleavage Z-score (15 min): 1.28
furin cleavage Z-score (30 min): 1.5

CADLMEECSQAGNASASA [HC1805]
furin cleavage Z-score (7.5 min): -0.946 (inactive)
furin cleavage Z-score (15 min): -0.224 (inactive)
furin cleavage Z-score (30 min): -0.925 (inactive)

CALKRMQKRSAGNASASA [FS-610]
furin cleavage Z-score (7.5 min): 12.7 (active)
furin cleavage Z-score (15 min): 13.3 (active)
furin cleavage Z-score (30 min): 10.5 (active)

CAEAMTRYSAAGNASASA [HC1541]
furin cleavage Z-score (7.5 min): -0.217 (inactive)
furin cleavage Z-score (15 min): 0.448 (inactive)
furin cleavage Z-score (30 min): -0.963 (inactive)

CAEALRQKRAAGNASASA [FS-227]
furin cleavage Z-score (7.5 min): 6.68 (active)
furin cleavage Z-score (15 min): 7.12 (active)
furin cleavage Z-score (30 min): 5.04 (active)

CAHLVRQKRAAGNASASA [FS-1008]
furin cleavage Z-score (7.5 min): 10.3 (active)
furin cleavage Z-score (15 min): 10.1 (active)
furin cleavage Z-score (30 min): 7.65 (active)

CATTPCSGPWAGNASASA [HC1919]
furin cleavage Z-score (7.5 min): -0.176 (inactive)
furin cleavage Z-score (15 min): 1.46
furin cleavage Z-score (30 min): 0.343 (inactive)

CAFVLNNTRPAGNASASA [HC429]
furin cleavage Z-score (7.5 min): -0.02 (inactive)
furin cleavage Z-score (15 min): 0.46 (inactive)
furin cleavage Z-score (30 min): -0.424 (inactive)

CARRLREAVQAGNASASA [FS-2071]
furin cleavage Z-score (7.5 min): 0.989 (inactive)
furin cleavage Z-score (15 min): -0.0587 (inactive)
furin cleavage Z-score (30 min): 2.28

CARARRRSAEAGNASASA [FS-2889]
furin cleavage Z-score (7.5 min): 2.93
furin cleavage Z-score (15 min): 2.98
furin cleavage Z-score (30 min): 4.07 (active)

CARARRLRREAGNASASA [FS-288]
furin cleavage Z-score (7.5 min): 12.9 (active)
furin cleavage Z-score (15 min): 12.3 (active)
furin cleavage Z-score (30 min): 9.18 (active)

CARRLRARREAGNASASA [FS-291]
furin cleavage Z-score (7.5 min): 9.55 (active)
furin cleavage Z-score (15 min): 8.95 (active)
furin cleavage Z-score (30 min): 6.29 (active)

CARARKLADEAGNASASA [FS-2887]
furin cleavage Z-score (7.5 min): 0.23 (inactive)
furin cleavage Z-score (15 min): -0.74 (inactive)
furin cleavage Z-score (30 min): -2.19 (inactive)

CARARRRTPTAGNASASA [FS-1995]
furin cleavage Z-score (7.5 min): 0.355 (inactive)
furin cleavage Z-score (15 min): 2.75
furin cleavage Z-score (30 min): 0.804 (inactive)

CARARRSMDEAGNASASA [FS-2203]
furin cleavage Z-score (7.5 min): 10.2 (active)
furin cleavage Z-score (15 min): 11.1 (active)
furin cleavage Z-score (30 min): 8.05 (active)

CAVTKYIMTCAGNASASA [HC981]
furin cleavage Z-score (7.5 min): -0.549 (inactive)
furin cleavage Z-score (15 min): -0.794 (inactive)
furin cleavage Z-score (30 min): 0.2 (inactive)

CAEVPCHHPSAGNASASA [HC2375]
furin cleavage Z-score (7.5 min): 0.748 (inactive)
furin cleavage Z-score (15 min): 1.23
furin cleavage Z-score (30 min): 0.223 (inactive)

CAAPNYTFALAGNASASA [HC1198]
furin cleavage Z-score (7.5 min): -1.92 (inactive)
furin cleavage Z-score (15 min): -0.299 (inactive)
furin cleavage Z-score (30 min): -0.368 (inactive)

CAGDPPQPEYAGNASASA [HC1546]
furin cleavage Z-score (7.5 min): -0.406 (inactive)
furin cleavage Z-score (15 min): -0.628 (inactive)
furin cleavage Z-score (30 min): 0.347 (inactive)

CARVRRAIPRAGNASASA [FS-3123]
furin cleavage Z-score (7.5 min): 5.13 (active)
furin cleavage Z-score (15 min): 4.64 (active)
furin cleavage Z-score (30 min): 6.32 (active)

CARVRRAGQGAGNASASA [FS-2106]
furin cleavage Z-score (7.5 min): 3.76 (active)
furin cleavage Z-score (15 min): 5.43 (active)
furin cleavage Z-score (30 min): 4.94 (active)

CARVRRQIHAAGNASASA [FS-2319]
furin cleavage Z-score (7.5 min): 8.32 (active)
furin cleavage Z-score (15 min): 8.68 (active)
furin cleavage Z-score (30 min): 7.57 (active)

CASVSHARPRAGNASASA [HC1652]
furin cleavage Z-score (7.5 min): 0.173 (inactive)
furin cleavage Z-score (15 min): -1.3 (inactive)
furin cleavage Z-score (30 min): -0.282 (inactive)

CARVRRLFCRAGNASASA [FS-2245]
furin cleavage Z-score (7.5 min): 0.941 (inactive)
furin cleavage Z-score (15 min): 1.51
furin cleavage Z-score (30 min): 0.361 (inactive)

CARVRKDGGGAGNASASA [FS-2842]
furin cleavage Z-score (7.5 min): -0.741 (inactive)
furin cleavage Z-score (15 min): 1.03
furin cleavage Z-score (30 min): -1.03 (inactive)

CARVRRAATPAGNASASA [FS-2621]
furin cleavage Z-score (7.5 min): 11.8 (active)
furin cleavage Z-score (15 min): 12.6 (active)
furin cleavage Z-score (30 min): 10.3 (active)

CARCWVAMTPAGNASASA [HC279]
furin cleavage Z-score (7.5 min): -1.59 (inactive)
furin cleavage Z-score (15 min): 1.01
furin cleavage Z-score (30 min): -0.0231 (inactive)

CAMEEFSQHLAGNASASA [HC6]
furin cleavage Z-score (7.5 min): -0.132 (inactive)
furin cleavage Z-score (15 min): -1.04 (inactive)
furin cleavage Z-score (30 min): -0.188 (inactive)

CAADTVDGAGAGNASASA [CS9]
furin cleavage Z-score (7.5 min): 0.142 (inactive)
furin cleavage Z-score (15 min): -1.09 (inactive)
furin cleavage Z-score (30 min): -0.572 (inactive)
